# Test results from PubChem BioAssay (NCATS).
# Values joined by “and” are separate entries in the source; they are usually repeats but may differ in a detail not shown here. Identical values can stand only once. Results filed as inconclusive are left out. Entries that show only a call come without a potency. A number with no mark means an inactive call. Active and inactive are the calls of the source. Calls come from the whole dose curve; as a rule, active = well fitted inhibition curve with a large enough effect; inconclusive = small, poorly fitted or top-dose-only effect; inactive = flat fitted curve, though single readings scatter.
# Legend:
# [1] = tested on: PAD; test: qHTS profiling for inhibitors of Plasmodium falciparum proliferation (AID 504749); settings: P. falciparum in erythrocytes, SYBR Green DNA, 72 h; series mostly up to 28.7 µM
# Summary of the method: (§1)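 Parasite proliferation within erythrocytes, 72 h exposure. Endpoint: SYBR Green I fluorescence after overnight lysis at room temperature. Controls: 0.29 uM artemisinin, DMSO.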
# [2] = tested on: PC15; test: as above; settings: P. falciparum in erythrocytes, SYBR Green DNA, 72 h; series mostly up to 28.7 µM
# Summary of the method: as §1
# [3] = tested on: PC26; test: as above; settings: P. falciparum in erythrocytes, SYBR Green DNA, 72 h; series mostly up to 28.7 µM
# Summary of the method: as §1
# [4] = tested on: PC49; test: as above; settings: P. falciparum in erythrocytes, SYBR Green DNA, 72 h; series mostly up to 28.7 µM
# Summary of the method: as §1
# [5] = tested on: SC27B; test: as above; settings: P. falciparum in erythrocytes, SYBR Green DNA, 72 h; series mostly up to 28.7 µM
# Summary of the method: as §1
# [6] = tested on: TAB109; test: as above; settings: P. falciparum in erythrocytes, SYBR Green DNA, 72 h; series mostly up to 28.7 µM
# Summary of the method: as §1
# [7] = tested on: TAB165; test: as above; settings: P. falciparum in erythrocytes, SYBR Green DNA, 72 h; series mostly up to 28.7 µM
# Summary of the method: as §1
# [8] = tested on: W2; test: as above; settings: P. falciparum in erythrocytes, SYBR Green DNA, 72 h; series mostly up to 28.7 µM
# Summary of the method: as §1
# [9] = tested on: MCC-13; test: qHTS assay to identify novel small-molecules to repurpose for Merkel cell carcinoma treatment (AID 1296009); settings: MCC and control cell lines, CellTiter-Glo viability, 72 h; series mostly up to 46 µM; note: potency is the fitted concentration of half-maximal effect
# Summary of the method: (§2)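 qHTS format: cells treated with library compounds in DMSO across 8 (NPC) or 11 (MIPE) concentrations. Readout after 72 hr at 37 degree celsius was CellTiter-Glo luminescence.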
# [10] = tested on: MKL-1; test: as above; settings: MCC and control cell lines, CellTiter-Glo viability, 72 h; series mostly up to 46 µM
# Summary of the method: as §2
# [11] = tested on: MKL-2; test: as above; settings: MCC and control cell lines, CellTiter-Glo viability, 72 h; series mostly up to 46 µM
# Summary of the method: as §2
# [12] = tested on: HaCat; test: Cytotoxic Profiling of Annotated Libraries Using Quantitative High-Throughput Screening (AID 1296008); settings: Five cell lines viability, CellTiter-Glo ATP luminescence, 48-72 h; max response: active compounds read low; note: potency is the fitted concentration of half-maximal effect
# Summary of the method: (§3)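 Compounds were pin-transferred onto cells and incubated 48 or 72 hr at 37 degree Celsius, 95% humidity. CellTiter-Glo was added, plates sat 10 min at room temperature, then ATP-coupled luminescence was imaged as the viability read-out.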
# [13] = tested on: KB-3-1; test: as above; settings: Five cell lines viability, CellTiter-Glo ATP luminescence, 48-72 h; max response: active compounds read low
# Summary of the method: as §3
# [14] = tested on: NIH3T3; test: as above; settings: Five cell lines viability, CellTiter-Glo ATP luminescence, 48-72 h; max response: active compounds read low
# Summary of the method: as §3
# [15] = tested on: MCC-26; test: qHTS assay to identify novel small-molecules to repurpose for Merkel cell carcinoma treatment (AID 1296009); settings: MCC and control cell lines, CellTiter-Glo viability, 72 h; series mostly up to 46 µM; note: potency is the fitted concentration of half-maximal effect
# Summary of the method: as §2
# [16] = tested on: HEK293; test: Cytotoxic Profiling of Annotated Libraries Using Quantitative High-Throughput Screening (AID 1296008); settings: Five cell lines viability, CellTiter-Glo ATP luminescence, 48-72 h; max response: active compounds read low; note: potency is the fitted concentration of half-maximal effect
# Summary of the method: as §3
# [17] = tested on: HACAT; test: qHTS assay to identify novel small-molecules to repurpose for Merkel cell carcinoma treatment (AID 1296009); settings: MCC and control cell lines, CellTiter-Glo viability, 72 h; at 44.8 µM (top of the series) unless noted; note: potency is the fitted concentration of half-maximal effect
# Summary of the method: as §2
# Note: nearly all actives have a fitted effect of over 60% in size.
smiles,measurement,setting,value
CCCCCN(C)CCC(O)(P(=O)(O)O)P(=O)(O)O,outcome,[1],inactive
same,outcome,[2],inactive
same,Potency,[3],inactive
same,outcome,[4],inactive
same,Potency,[5],inactive
same,outcome,[6],inactive
same,Potency,[7],inactive
same,Potency,[8],inactive
same,Potency,[9],inactive
same,Potency,[10],inactive
same,Potency,[11],inactive
Cc1nnc(C(C)C)n1C1C[C@H]2CC[C@@H](C1)N2CC[C@H](NC(=O)C1CCC(F)(F)CC1)c1ccccc1 (stereo partly drawn),max response,[12],3.6%
same,max response,[13],3.29%
same,outcome,[14],inactive
same,Potency,[9],inactive
same,Potency,[15],inactive
same,Potency,[10],inactive
same,Potency,[11],inactive
O=C(NOCC(O)CO)c1cc(Br)c(F)c(F)c1Nc1ccc(I)cc1F (stereo not drawn),max response,[16],0.434%
same,max response,[13],-16.7%
same,Potency,[15],inactive
same,Potency,[10],inactive
same,Potency,[11],inactive
O=C(N[C@@H](c1ccccc1)[C@@H]1CCCCN1)c1cccc(C(F)(F)F)c1Cl,max response,[12],4.43%
same,max response,[13],-7.93%
same,max response,[14],-0.909%
same,Potency,[9],inactive
same,Potency,[15],inactive
same,Potency,[10],inactive
same,Potency,[11],inactive
COc1ccc(-c2oc3c(CC=C(C)C)c(OC4O[C@H](CO)[C@@H](O)[C@H](O)[C@@H]4O)cc(O)c3c(=O)c2OC2O[C@@H](C)[C@H](O)[C@@H](O)[C@@H]2O)cc1 (stereo partly drawn),Potency,[16],18.7 µM (active)
same,max response,[14],-16.5%
same,Potency,[9],inactive
same,Potency,[15],inactive
same,Potency,[10],inactive
Cc1ccc(F)c(NC(=O)Nc2ccc(-c3cccc4[nH]nc(N)c34)cc2)c1,max response,[12],2.26%
same,max response,[14],-7.65%
same,Potency,[9],inactive
same,Potency,[11],inactive
CNC1CCC(N(Cc2cccc(-c3ccncc3)c2)C(=O)c2sc3c(F)ccc(F)c3c2Cl)CC1 (stereo not drawn),Potency,[16],13.2 µM (active) and 13 µM (active)
same,outcome,[12],inactive
same,outcome,[17],inactive
same,Potency,[9],inactive
same,Potency,[15],inactive
C[C@H](NC(=O)C(=O)Nc1ccccc1C(C)(C)C)C(=O)N[C@@H](CC(=O)O)C(=O)COc1c(F)c(F)cc(F)c1F,outcome,[12],inactive
same,outcome,[13],inactive
same,outcome,[14],inactive
same,outcome,[17],inactive
same,Potency,[10],20.9 µM (active)
same,Potency,[11],16.6 µM (active)
Cc1c(O)cccc1C(=O)N[C@@H](CSc1ccccc1)[C@H](O)CN1C[C@H]2CCCC[C@@H]2C[C@@H]1C(=O)NC(C)(C)C,Potency,[9],inactive
same,Potency,[15],inactive
same,Potency,[10],inactive
same,Potency,[11],inactive
CC(C)n1cnc2c(NCCCCCCNC(=O)OC(C)(C)C)nc(NCCO)nc21,Potency,[16],14.8 µM (active)
same,max response,[12],-3.35%
same,Potency,[9],inactive
same,Potency,[15],inactive
same,Potency,[10],inactive
same,Potency,[11],inactive
CC1(C)CCC2=C(O1)c1ccccc1C(=O)C2=O,outcome,[12],inactive
same,max response,[13],7.27%
same,outcome,[17],inactive
same,Potency,[15],inactive
COc1cccc2c1CCCC2CCCN1CCN(C2CCCCC2)CC1 (stereo not drawn),Potency,[16],14.8 µM (active)
same,max response,[12],-16.8%
same,Potency,[9],inactive
same,Potency,[15],inactive
same,Potency,[10],inactive
CN(C)Cc1ccc(-c2nc3cccc4c3n2CCNC4=O)cc1,max response,[12],-6.01% and -9.35%
same,max response,[14],-8.05% and -9.14%
same,Potency,[9],inactive
same,Potency,[10],inactive
Clc1ccc(C(c2ccc(Cl)cc2)n2cc[n+](CC(OCc3ccc(Cl)cc3Cl)c3ccc(Cl)cc3Cl)c2)cc1 (stereo not drawn),Potency,[16],14.8 µM (active)
same,Potency,[13],18.7 µM (active)
same,Potency,[9],inactive
same,Potency,[15],inactive
same,Potency,[10],20.9 µM (active)
same,Potency,[11],10.5 µM (active)
CC=CCC(C)C(O)C1C(=O)NC(CC)C(=O)N(C)CC(=O)N(C)C(CC(C)C)C(=O)NC(C(C)C)C(=O)N(C)C(CC(C)C)C(=O)NC(C)C(=O)NC(C)C(=O)N(C)C(CC(C)C)C(=O)N(C)C(CC(C)C)C(=O)N(C)C(C(C)C)C(=O)N1C (stereo not drawn),outcome,[17],inactive
same,Potency,[9],inactive
same,Potency,[15],inactive
same,Potency,[10],inactive
